Measurements reported in PubChem BioAssay.
Results filed as inconclusive are left out. Activity calls are given as the source filed them.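 The calls were made as follows, unless noted: active = inhibition over a set limit, the all-compound mean plus 3 SD, in both replicate runs; inconclusive = over that limit in just one replicate run; inactive = at or under that limit in both runs.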

Experiment: viability of PTEN-null HCT116 cells – cell-based, HCT116 clonal line, CellTiter-Glo, pilot screen (AID 824;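 active = viability at or below 27.92% in each of two runs, the all-compound median minus 4 SD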;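 also: 0% = 20 µM Hyamine control and 100% = vehicle cell control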)
Conditions: HCT116 PTEN-deleted viability, 60 h, at 10 µM, active compounds read low

Row | Compound | viability
1 | CN1CSC2=C(C#N)C(c3cccc(OCc4ccccc4)c3)CC(=O)N2C1 (centres undefined) | 88.5% (inactive)
2 | COc1ccccc1-n1c(CNC(=O)c2ccccc2)nnc1SCC(=O)Nc1nnc(C)s1 | 102% (inactive)
3 | Cn1cccc1Cc1nnc(SCC(=O)Nc2ccc3c(c2)OCCO3)n1CCc1ccccc1 | 81% (inactive)
4 | CN(Cc1ccccc1)c1oc(COc2ccccc2F)nc1C#N | 80.9% (inactive)
5 | CCOC(=O)c1cc2c(=O)n3ccccc3nc2n(Cc2ccco2)c1=NC(=O)c1cccnc1 | 99% (inactive)
6 | CCOC(=O)c1[nH]c(C)c(C(=O)N2CCOCC2)c1C | 104% (inactive)
7 | CCCOC(=O)c1ccc(NC(=O)CCC(=O)OCC)cc1 | 98.6% (inactive)
8 | COC(=O)CSc1nc2ccc(NC(=O)CSc3nnnn3Cc3ccccc3)cc2s1 | 96.9% (inactive)
9 | Cc1ccc(C)c(C(=O)Nc2c(C(N)=O)oc3ccccc23)c1 | 86.7% (inactive)
10 | C(#Cc1ccccc1)CN1CCN(c2ccccn2)CC1 | 91.9% (inactive)
11 | COc1cc(OC)c(NC(=O)CS(=O)(=O)Cc2nc(-c3ccc(C)cc3)oc2C)cc1Cl | 78.1% (inactive)
12 | COc1cccc(CSc2nc3sc(C)c(C)c3c(=O)n2Cc2ccco2)c1 | 93% (inactive)
13 | Cc1noc(/C=C/NCc2cccnc2)c1S(=O)(=O)N(C)CC(=O)N1CCc2ccccc21 | 86.4% (inactive)
14 | O=C(CCS(=O)(=O)c1cccc2nonc12)N1CC(=O)N(CCc2ccccc2)C(=O)C1 | 92.3% (inactive)
15 | COc1ccc(-c2noc(-c3cc(C)cc(C)c3)n2)cc1OC | 96.6% (inactive)
16 | Cc1ccc(-c2nn(-c3ccccc3)cc2C2SCC(=O)N2Cc2ccccc2)o1 (centres undefined) | 68.9% (inactive)

Experiment: RAM pathway blockade in budding yeast – dse1pr::URA3 reporter, 5-FOA selection, pilot screen (AID 869);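 also: 0% = DMSO wells with no growth and 100% = 10 µM 1-NA-PP1 with full growth; RAM network block rescues cells from 5-FOA so hits raise OD615 growth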
Conditions: S. cerevisiae dse1pr::URA3 5-FOA growth, OD615, 2 d; at 10 µM; active compounds read high; strain carries analog-sensitive mutant Cbk1 kinase

Row | Compound | inhibition
17 | CCCOc1cccc(C(=O)Nc2cccnc2)c1 | 0.93% (inactive)
18 | COc1ccc(-c2n[nH]c(C)c2-c2cnn(-c3ccccc3)c2)c(O)c1 | -0.205% (inactive)
19 | COc1ccc(OC)c(NC(=O)C2CCC(CNc3c(N4CCC(C)CC4)c(=O)c3=O)CC2)c1 (centres undefined) | 0.96% (inactive)
20 | COC(=O)c1c(NC(=O)C2CC2)sc2c1CCCC2 | 1.37% (inactive)
21 | CC(C)Oc1ccc(NC(=O)Oc2ccccc2)cc1 | 2.38% (inactive)
22 | COCCNc1oc(-c2ccccc2Cl)nc1C#N | 1.51% (inactive)
23 | O=c1c2ccccc2nc(N2CCN(c3ccccc3)CC2)n1Cc1ccccc1 | 1.27% (inactive)
24 | CCC(Sc1nc2c(cnn2-c2ccccc2)c(=O)[nH]1)C(=O)OC (centres undefined) | 0.65% (inactive)
25 | Cn1c(-n2c(CCCN3C(=O)c4ccccc4C3=O)nc3ccccc3c2=O)nc2ccccc21 | 2.62% (inactive)
26 | CCOC(=O)C1Cn2c(nc3c(c2=O)C2(CCCC2)Cc2ccccc2-3)S1 (centres undefined) | 2.23% (inactive)
27 | COC(=O)c1ccc(CSc2ccc3nnc(-c4cccc(F)c4)n3n2)o1 | -0.025% (inactive)
28 | O=C(O)CC1C(=O)NCCN1C/C=C/c1ccccc1 (centres undefined) | 3.62% (inactive)
29 | CCN1CCN(CC(=O)Nc2cccc(C)c2)C(=O)C1=O | 1.27% (inactive)
30 | CCCCOc1ccccc1C1NC(=O)NC(C)=C1C(=O)OCCOC (centres undefined) | 2.28% (inactive)
31 | Brc1ccc(-c2nnc3ccc(N4CCN(c5ccccc5)CC4)nn23)cc1 | 2.52% (inactive)
32 | CN1CSC2=C(C#N)C(c3cccc(OCc4ccccc4)c3)CC(=O)N2C1 (centres undefined) | 0.785% (inactive)
33 | COc1ccccc1-n1c(CNC(=O)c2ccccc2)nnc1SCC(=O)Nc1nnc(C)s1 | 1.05% (inactive)
34 | Cn1cccc1Cc1nnc(SCC(=O)Nc2ccc3c(c2)OCCO3)n1CCc1ccccc1 | 2.25% (inactive)
35 | CN(Cc1ccccc1)c1oc(COc2ccccc2F)nc1C#N | 1.07% (inactive)
36 | CCOC(=O)c1cc2c(=O)n3ccccc3nc2n(Cc2ccco2)c1=NC(=O)c1cccnc1 | 1.91% (inactive)
37 | CCOC(=O)c1[nH]c(C)c(C(=O)N2CCOCC2)c1C | 3.29% (inactive)
38 | CCCOC(=O)c1ccc(NC(=O)CCC(=O)OCC)cc1 | 2.24% (inactive)
39 | COC(=O)CSc1nc2ccc(NC(=O)CSc3nnnn3Cc3ccccc3)cc2s1 | 4.05% (inactive)
40 | Cc1ccc(C)c(C(=O)Nc2c(C(N)=O)oc3ccccc23)c1 | 0.595% (inactive)
41 | COc1cc(OC)c(NC(=O)CS(=O)(=O)Cc2nc(-c3ccc(C)cc3)oc2C)cc1Cl | 1.96% (inactive)
42 | Cc1noc(/C=C/NCc2cccnc2)c1S(=O)(=O)N(C)CC(=O)N1CCc2ccccc21 | 2.5% (inactive)
43 | O=C(CCS(=O)(=O)c1cccc2nonc12)N1CC(=O)N(CCc2ccccc2)C(=O)C1 | -0.47% (inactive)
44 | Cc1ccc(-c2nn(-c3ccccc3)cc2C2SCC(=O)N2Cc2ccccc2)o1 (centres undefined) | 0.94% (inactive)
